Results from PubChem BioAssay (NCATS).
Records with an inconclusive call do not appear. Activity calls are given as the source filed them. Calls follow the shape of the dose curve; as a rule, active = well fitted activation curve with a large enough effect; inconclusive = small, poorly fitted or top-dose-only effect; inactive = flat fitted curve, though single readings scatter.

System: not listed separately
Assay: qHTS assay for environmental chemicals that activate the Aryl hydrocarbon Receptor (AhR) signaling pathway (AID 651777); also: nearly all actives have a fitted effect of over 15% in size
Conditions: 1A2-DRE human hepatoma cells, luciferase, 24 h; activation: hits give high values
How it was run: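 Human hepatoma 1A2-DRE cells, stably carrying a dioxin response element and CYP1A2 promoter driving luciferase, were exposed to compounds for 24 hr at 37 C and 5% CO2. Luciferase signal was then read after 30 min One-Glo at room temperature.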
Also: % of control where 0% means no effect.

| SMILES | activation |
| --- | --- |
| Fc1ccc(Oc2ccnc3cc(Cl)cc(Cl)c23)cc1 | 15% (inactive) |
| COC(=O)N(OC)c1ccccc1COc1ccn(-c2ccc(Cl)cc2)n1 | 10.6% (inactive) |
| CC[C@H]1CCCC(O[C@H]2CC[C@H](N(C)C)[C@@H](C)O2)[C@@H](C)C(=O)C2=C[C@@H]3[C@@H](C=C[C@@H]4C[C@@H](O[C@@H]5O[C@@H](C)[C@H](OC)[C@@H](OC)[C@H]5OC)C[C@@H]34)[C@@H]2CC(=O)O1 (stereo not given in full) | -0.354% (inactive) |
| O=C(O)[C@@H]1[C@H](C(=O)O)[C@@]2(Cl)C(Cl)=C(Cl)[C@]1(Cl)C2(Cl)Cl | 1.48% (inactive) |
| CCCCCCCCCCCCN(C)C | -2.66% (inactive) |
| CCOP(=S)(OCC)SCn1nnc2ccccc2c1=O | 6.1% (inactive) |
| CSC1=N[C@@](C)(c2ccccc2)C(=O)N1Nc1ccccc1 | -5.24% (inactive) |
| CCC[CH2][Sn]([Cl])([Cl])[CH2]CCC | -11.4% (inactive) |
| CC(C)(C)c1ccc(CSc2cnn(C(C)(C)C)c(=O)c2Cl)cc1 | -3.11% (inactive) |
| CC(c1ccc(O)cc1)(c1ccc(O)cc1)c1ccc(O)cc1 | -4% (inactive) |
| O=P(Oc1ccccc1)(Oc1ccccc1)Oc1ccccc1 | 2.98% (inactive) |

Molecular target: Peroxisome proliferator-activated receptor alpha (Homo sapiens) (UniProt Q07869)
Sequence (Q07869 whole entry, looked up): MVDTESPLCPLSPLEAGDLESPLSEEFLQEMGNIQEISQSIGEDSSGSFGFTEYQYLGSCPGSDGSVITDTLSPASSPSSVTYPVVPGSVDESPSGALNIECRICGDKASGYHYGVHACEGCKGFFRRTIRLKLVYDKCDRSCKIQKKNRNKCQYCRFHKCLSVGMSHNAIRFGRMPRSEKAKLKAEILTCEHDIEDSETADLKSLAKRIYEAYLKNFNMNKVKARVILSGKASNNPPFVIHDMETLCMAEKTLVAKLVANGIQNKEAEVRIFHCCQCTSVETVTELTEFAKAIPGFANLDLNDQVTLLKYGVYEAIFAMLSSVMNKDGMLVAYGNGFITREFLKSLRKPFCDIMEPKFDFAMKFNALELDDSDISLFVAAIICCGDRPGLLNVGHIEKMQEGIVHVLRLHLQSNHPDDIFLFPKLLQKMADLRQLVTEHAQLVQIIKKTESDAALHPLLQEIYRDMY
Assay: qHTS assay for small molecule agonists of the peroxisome proliferator-activated receptor alpha (PPARalpha) signaling pathway (AID 651778)
Conditions: PathHunter PPARalpha complementation, chemiluminescence, 6 h; max response: hits give high values
How it was run: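 Cells plated at 2,000/well and held overnight at 37 C, 5% CO2, then compound added by pin tool for 6 hr; after PathHunter detection reagent and 60 min at room temperature, chemiluminescence from enzyme complementation was read.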

| SMILES | max response |
| --- | --- |
| Fc1ccc(Oc2ccnc3cc(Cl)cc(Cl)c23)cc1 | 3.62% (inactive) |
| COC(=O)N(OC)c1ccccc1COc1ccn(-c2ccc(Cl)cc2)n1 | -0.36% (inactive) |
| CC[C@H]1CCCC(O[C@H]2CC[C@H](N(C)C)[C@@H](C)O2)[C@@H](C)C(=O)C2=C[C@@H]3[C@@H](C=C[C@@H]4C[C@@H](O[C@@H]5O[C@@H](C)[C@H](OC)[C@@H](OC)[C@H]5OC)C[C@@H]34)[C@@H]2CC(=O)O1 (stereo not given in full) | -2.17% (inactive) |
| O=C(O)[C@@H]1[C@H](C(=O)O)[C@@]2(Cl)C(Cl)=C(Cl)[C@]1(Cl)C2(Cl)Cl | 0.99% (inactive) |
| CCCCCCCCCCCCN(C)C | -1.36% (inactive) |
| CCOP(=S)(OCC)SCn1nnc2ccccc2c1=O | -0.264% (inactive) |
| CSC1=N[C@@](C)(c2ccccc2)C(=O)N1Nc1ccccc1 | -0.163% (inactive) |
| CCC[CH2][Sn]([Cl])([Cl])[CH2]CCC | -2.73% (inactive) |
| CC(C)(C)c1ccc(CSc2cnn(C(C)(C)C)c(=O)c2Cl)cc1 | -6% (inactive) |
| CC(c1ccc(O)cc1)(c1ccc(O)cc1)c1ccc(O)cc1 | -5.19% (inactive) |
| CC(C)N(C(=O)SCC(Cl)=C(Cl)Cl)C(C)C | 22.8% (inactive) |
| CCC[CH2][Sn]1([CH2]CCC)[O]C(=O)C=CC(=O)[O]1 | 0.652% (inactive) |
| CCC(C)c1cc([N+](=O)[O-])cc([N+](=O)[O-])c1O (stereo not given) | -1.93% (inactive) |
| O=P(Oc1ccccc1)(Oc1ccccc1)Oc1ccccc1 | -0.776% (inactive) |
